Results as given in PubChem BioAssay (NCATS).
Records with an inconclusive call do not appear. Unmarked numbers belong to inactive results. Active and inactive are the calls of the source. Calls come from the whole dose curve; as a rule, active = well fitted inhibition curve with a large enough effect; inconclusive = small, poorly fitted or top-dose-only effect; inactive = no such curve, though single readings can be large or run the other way.

Target: Cytochrome P450 3A4 (Homo sapiens) (UniProt P08684)
Assay: qHTS Assay for Inhibitors and Substrates of Cytochrome P450 3A4 (AID 884); note: nearly all actives have a fitted effect of over 50% in size
Details: recombinant CYP3A4, Luciferin-PPXE luminescence; series mostly up to 57.1 µM; activity change, negative = inhibition: at the top concentration
Method: NIH Molecular Libraries Screening Centers Network [MLSCN]
NIH Chemical Genomics Center [NCGC]
The P450 gene superfamily is involved in the metabolism and clearance of xenobiotics. This assay used human CYP3A4 to measure the dealkylation of luciferin-6' phenylpiperazinylyl (Luciferin-PPXE; […]) to luciferin. The luciferin is then measured by luminescence after the addition of a luciferase detection reagent. Luciferin-PPXE concentration in the assay was equal to its KM for CYP3A4. Inhibitors and some substrates limit the production of luciferin, and decrease measured luminescence.
NCGC Assay Protocol Summary:
Two uL of enzyme and substrate mix (final concentrations: 20nM CYP3A4, 25uM Luciferin-PPXE, 200mM KPO4) were dispensed into a white, solid bottom 1536-well microtiter plate. 23nL of compound was transferred by a pin tool. The plate was incubated at RT for 10 min. Two uL of an NADPH regeneration solution (Promega supplied reagent) was dispensed and the reaction was allowed to continue for 60 min at RT. Then the reaction was stopped by reconstituted luciferin detection buffer. After another 20 min of incubation the plate was read on the ViewLux (Perkin Elmer) at 60 sec exposure and 2x2 binning. This protocol was carried out with Promega-Glo reagents and further information can be found at http://www.promega.com/tbs/tb325/tb325.pdf. Data were normalized to the to AC100 inhibition (57 uM ketoconazole).
Keywords: P450, CYP3A4, Luciferase, MLSMR, MLSCN, NIH Roadmap, qHTS, NCGC
% is set by controls: 0 for no effect and ±100 for the full control effect; potency is the fitted concentration of half-maximal effect.

Sequence of Cytochrome P450 3A4 (Homo sapiens) (P08684 whole entry, looked up): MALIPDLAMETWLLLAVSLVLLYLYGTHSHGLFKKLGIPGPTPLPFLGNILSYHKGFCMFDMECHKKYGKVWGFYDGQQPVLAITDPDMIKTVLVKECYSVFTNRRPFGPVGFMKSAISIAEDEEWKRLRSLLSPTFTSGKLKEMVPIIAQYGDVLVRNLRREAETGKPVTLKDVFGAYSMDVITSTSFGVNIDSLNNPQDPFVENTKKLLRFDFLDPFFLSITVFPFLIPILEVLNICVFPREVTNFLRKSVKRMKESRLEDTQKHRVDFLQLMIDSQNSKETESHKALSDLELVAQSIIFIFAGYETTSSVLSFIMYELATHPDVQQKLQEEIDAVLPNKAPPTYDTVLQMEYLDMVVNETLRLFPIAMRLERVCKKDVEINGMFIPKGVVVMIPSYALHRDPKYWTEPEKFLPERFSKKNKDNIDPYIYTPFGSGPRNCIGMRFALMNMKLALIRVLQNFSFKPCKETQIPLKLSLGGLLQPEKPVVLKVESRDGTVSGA

Row | SMILES | activity change, negative = inhibition | Potency | outcome
1 | O=c1cc[nH]c(=S)[nH]1 | -14.3% |  | 
2 | O=C1O[C@H]([C@@H](O)CO)C(O)=C1O | -7.89% |  | 
3 | O=C(O)c1ccccc1O | -3.54% |  | 
4 | CCCCCCCCCCCCOS(=O)(=O)O |  | inactive | 
5 | CCn1cc(C(=O)O)c(=O)c2cnc(N3CCNCC3)nc21 | -3.07% |  | 
6 | CC(CN1c2ccccc2Sc2ccccc21)N(C)C (stereo not given) | -22.3% |  | 
7 | CN(C)CC[C@@H](c1ccc(Cl)cc1)c1ccccn1 | -2.49% |  | 
8 | CN(C)CCCN1c2ccccc2CCc2ccccc21 | -8.68% |  | inactive
9 | CC12CCC(CC1)C(C)(C)O2 |  | inactive | 
10 | Nc1ccc(S(=O)(=O)NC(=O)c2ccccc2)cc1 | -2.82% |  | 
11 | Cc1ccc(C(C)C)cc2c(C)ccc1-2 | -5.79% |  | 
12 | Nc1ccc(S(=O)(=O)Nc2nccs2)cc1 | -14.8% |  | 
13 | CCN(CC)CCNC(=O)c1cc(Cl)c(N)cc1OC | -2.24% |  | 
14 | CC1(C)OC(=O)NC1=O | 5.94% |  | 
15 | OCC(O)CN1CCN(c2ccccc2)CC1 (stereo not given) | -5.11% |  | 
16 | O=C1NS(=O)(=O)c2ccccc21 | 0.093% |  | 
17 | O=C(CCCN1CCN(c2ccccn2)CC1)c1ccc(F)cc1 |  | inactive | 
18 | NCC(=O)CCC(=O)O | -3.87% |  | 
19 | CCCCOC(=O)c1ccc(O)cc1 | -24.3% |  | 
20 | CC(=O)OCC(=O)[C@@]1(O)CC[C@H]2[C@@H]3CCC4=CC(=O)CC[C@]4(C)[C@H]3C(=O)C[C@@]21C | -6.74% |  | 

Row | SMILES | activity change, negative = inhibition | Potency | outcome
21 | Cc1c(Cl)cccc1Nc1ccccc1C(=O)O | 38.9% [at 25.6 µM] |  | 
22 | C#CCN(C)Cc1ccccc1 | 32.7% |  | 
23 | [Cl][In]([Cl])[Cl] | 0.348% |  | 
24 | CC1(C)[C@@H]2CC[C@@]1(C)C(=O)C2 | -12.6% |  | 
25 | CN(C)CCOC(C)(c1ccccc1)c1ccccn1 (stereo not given) | -10.6% |  | 
26 | OC[C@H]1O[C@@H](O[C@@H]2[C@@H](CO)O[C@](O)(CO)[C@H]2O)[C@H](O)[C@@H](O)[C@H]1O | -6.4% |  | 
27 | CCCCCCCCCCCCCCCCCCOCC(O)CO (stereo not given) | -11.9% |  | 
28 | c1ccc(CN(CC2=NCCN2)c2ccccc2)cc1 | -28.4% |  | 
29 | Nc1ccc(S(=O)(=O)Nc2ccc(Cl)nn2)cc1 | -25.7% |  | 
30 | CN(C)CCN(Cc1ccccc1)c1ccccn1 | -6.27% |  | 
31 | C=Cc1c(C)c2cc3[nH]c(cc4nc(cc5nc(cc1[nH]2)C(C)=C5CCC(=O)O)C(CCC(=O)O)=C4C)c(C)c3C=C | -17.6% |  | 
32 | CC(COc1ccccc1)NC(C)C(O)c1ccc(O)cc1 (stereo not given) | -6.3% |  | 
33 | O=C(Oc1ccccc1C(=O)O)c1ccccc1O | -12.3% |  | 
34 | NS(=O)(=O)c1cc2c(cc1Cl)NC(CSCc1ccccc1)=NS2(=O)=O |  | 25.1 µM (active) | 
35 | CN(C)CCC=C1c2ccccc2CCc2ccccc21 | -29% |  | 
36 | c1ccc2c(CC3=NCCN3)cccc2c1 | -11.8% |  | 
37 | COc1ccccc1O |  | inactive | 
38 | Cc1cc(CC(=O)O)n(C)c1C(=O)c1ccc(Cl)cc1 |  | inactive | 
39 | NCCNCCNCCNCCN | 6.79% |  | 
